# Test results taken from PubChem BioAssay (NCI).
# The panel holds about 83,000 compounds, 20% with a hit somewhere; the sample as a whole holds those more often.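 Method: cells in 96-well plates; compound added at one concentration; 48 h incubation; percent growth measured; values under 10 scored active.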 Activity calls are given as the source filed them.
# Tested on: EKVX NSCLC
# Assay: NCI-60 one-dose screen, 48 h (100 = growth as untreated, 0 = no growth, -100 = all killed)
# Details: 10 µM unless noted
row,SMILES,growth
1,COc1ccc(C(=O)c2cc(OC)c3c(c2)OCO3)cc1O,58.4% (inactive)
2,C=C1c2nc3ccccc3n2C=C(c2ccc(Cl)cc2)N1Cc1ccccc1,70.8% (inactive)
3,Cc1cc(C(C)(C)C)ccc1S,123% (inactive)
4,CCOC(=O)C1=C(C)NC(C)=C(C(=O)OCC)C1(C)C,108% (inactive)
5,COc1ccc(CNCCCN2C(=O)c3ccc4c5c(ccc(c35)C2=O)C(=O)N(CCCNCCCCNCCCN)C4=O)c(OC)c1OC,48.7% (inactive)
6,NNc1cccc(/C=C/c2ccccc2)cc1=O,47.9% (inactive)
7,O=C(Nc1ccncc1)C(=O)c1cn(S(=O)(=O)c2ccc(Br)cc2)c2ccccc12,44.5% (inactive)
8,CCCOC(=O)n1cccc1,99.7% (inactive)
9,CCN(CC)c1ccc(CNc2ccnc3ccccc23)cc1,45.3% (inactive)
10,COc1cccc(-c2cc3c(O)cc(C#N)cc3[nH]2)c1,77.8% (inactive)
11,O=[N+]([O-])c1cc(Cl)c2[nH]c3c(Cl)cc([N+](=O)[O-])cc3c2c1,-10.2% (active)
12,COc1cc(-c2nn(C(=O)NS(=O)(=O)c3ccccc3)cc2-c2ccncc2)ccc1Cl,56.1% (inactive)
13,COc1cc(NCCCCCN)c2ncccc2c1,113% (inactive)
14,NC(=N\N=C/c1ccc(O)cc1)/C(N)=N\N=C/c1ccc(O)cc1,65.5% (inactive)
15,Cn1c(=O)c2[nH]c(C3CC=CCC3)nc2n(C)c1=O (configuration not stated),113% (inactive)
16,O=C(/C=C/c1ccccc1)c1cccc(O)c1,108% (inactive)
17,C=C[C@@H]1C[C@H](O)Cc2cc(F)ccc2N1,89.3% (inactive)
18,O=C(O)Cc1cccc(=O)c(O)c1C(=O)O,110% (inactive)
19,c1ccc(-c2nnc(-c3ccccn3)s2)nc1,79.6% (inactive)
20,CC(C)CC1NC(C)(C)CO1 (configuration not stated),123% (inactive)
21,CC(C)(C)N1CCC1C(N)=O (configuration not stated),92.2% (inactive)
22,O=C(O)C1CCCCN1c1nc(Cl)nc(Cl)n1 (configuration not stated),99.8% (inactive)
23,CCCCN(CCCC)C(=N)c1ccnc2ccccc12,104% (inactive)
24,Cc1ccc(Cc2c(C=O)nc(N)[nH]c2=O)c2ccccc12,101% (inactive)
25,Cn1cnc2c(N3CCN(C(=O)OCc4ccc5c(Cl)cc(Cl)c(O)c5n4)CC3)nc(Cl)nc21,66.9% (inactive)
26,Cc1nc2ncccc2nc1Nc1ccc(S(=O)(=O)Nc2ccccn2)cc1,98% (inactive)
27,COc1ccc(C2=C(c3cc(OC)c(OC)c(OC)c3)C(=O)CC2)cc1,40% (inactive)
